The panel holds about 83,000 compounds, 20% with a hit somewhere; the sample as a whole holds those more often.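 Plates (96-well) were seeded with cells, treated with compound at one concentration, and incubated for 48 hours before percent growth was determined.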 Calls of active or inactive are those of the source. The calls were made as follows: active = growth percent below 10; inactive = the rest.
Columns and labels:
Experiment in all cases: NCI-60 one-dose screen, 48 h (100 = growth as untreated, 0 = no growth, -100 = all killed)
Conditions in all cases: 10 µM unless noted
T-47D breast = system: T-47D breast
BT-549 breast = system: BT-549 breast
MDA-MB-435 melanoma = system: MDA-MB-435 melanoma
SW-620 colon = system: SW-620 colon
MCF7 breast = system: MCF7 breast
HCT-116 colon = system: HCT-116 colon
HCC-2998 colon = system: HCC-2998 colon
KM12 colon = system: KM12 colon

Measured: growth

CNC1(C#N)CCN(Cc2ccccc2)CC1
active: T-47D breast 5.3%
inactive: BT-549 breast 203% | MDA-MB-435 melanoma 95.4% | SW-620 colon 105% | MCF7 breast 102% | HCT-116 colon 106% | HCC-2998 colon 106% | KM12 colon 103%

CCCCOc1nc2ccc(Cl)cc2cc1/C=C/C(=O)/C=C1/CC(c2cc3cc(Cl)ccc3nc2OCCCC)Nc2ccccc2N1 (stereo unspecified)
inactive: T-47D breast 83.5% | BT-549 breast 96.6% | MDA-MB-435 melanoma 104% | SW-620 colon 98.7% | MCF7 breast 74.2% | HCT-116 colon 97.6% | HCC-2998 colon 91.5% | KM12 colon 101%

COc1ccc(/C(C)=C(\c2ccc(Cl)cc2)c2ccc(OCCN3CCCCCC3)cc2)cc1F
inactive: T-47D breast 53.6% | BT-549 breast 66.3% | MDA-MB-435 melanoma 52.4% | SW-620 colon 20.3% | MCF7 breast 24.1% | HCT-116 colon 22.9% | HCC-2998 colon 36.9% | KM12 colon 23%

Cc1cc(Cc2cc(C)cc(C(C)(C)C)c2O)c(O)c(C(C)(C)C)c1
inactive: BT-549 breast 74.1% | MDA-MB-435 melanoma 52.2% | SW-620 colon 39.8% | MCF7 breast 12.8% | HCC-2998 colon 31.6% | KM12 colon 29.8%
active: T-47D breast 9.69% | HCT-116 colon 8.68%

CCOC(=O)c1c(C)[nH]c(C(=O)CCC(=O)OC)c1C
inactive: T-47D breast 101% | BT-549 breast 84.5% | MDA-MB-435 melanoma 103% | SW-620 colon 108% | MCF7 breast 98% | HCT-116 colon 81% | HCC-2998 colon 99.2% | KM12 colon 103%

Cl.Fc1c[c-]c(-c2ccccn2)c(F)c1.[Pt].c1ccc([PH+](c2ccccc2)c2ccccc2[PH+](c2ccccc2)c2ccccc2)cc1
active: T-47D breast -80.2% | BT-549 breast -70.2% | MDA-MB-435 melanoma -93.5% | SW-620 colon -81.6% | MCF7 breast -79.3% | HCT-116 colon -68% | HCC-2998 colon -76.6% | KM12 colon -90.6%

COc1ccc(-c2cc(-c3ccc(Nc4nc(Nc5ccccc5)nc(Nc5ccc(Cl)cc5)n4)cc3)nc(N)n2)cc1
active: HCC-2998 colon -7.72%
inactive: T-47D breast 35.5% | BT-549 breast 82.1% | MDA-MB-435 melanoma 66.6% | SW-620 colon 80% | MCF7 breast 22.6% | HCT-116 colon 38.1% | KM12 colon 39.9%

COc1cc2c(cc1OC)-c1ccc3cc4c(cc3c1N(CCCn1ccnc1)C2)OCO4
inactive: BT-549 breast 32.1% | MDA-MB-435 melanoma 61.1% | SW-620 colon 39.3% | MCF7 breast 14% | HCT-116 colon 20% | HCC-2998 colon 82.8% | KM12 colon 76.1%
active: T-47D breast -18.4%

CNCCNc1nc2ccccc2c2c(=O)c3cc(F)ccc3oc12
inactive: T-47D breast 96.1% | BT-549 breast 69.9% | MDA-MB-435 melanoma 76.5% | SW-620 colon 33.6% | MCF7 breast 45.2% | HCT-116 colon 27.2% | HCC-2998 colon 71.2% | KM12 colon 41.8%

O=C1/C(=C/c2ccc([N+](=O)[O-])cc2)COc2ccc(O)c(O)c21
active: T-47D breast -5.74% | MDA-MB-435 melanoma 0.103% | SW-620 colon -40.6% | MCF7 breast 8.42% | HCT-116 colon -34.3% | HCC-2998 colon -77.8% | KM12 colon -55.3%
inactive: BT-549 breast 24.3%

COC(=O)Nc1nc2ccc(C(=O)C3CC3)cc2[nH]1
active: MDA-MB-435 melanoma -63.7% | MCF7 breast 4.01% | HCT-116 colon 9.29% | HCC-2998 colon -12.7% | KM12 colon -0.0812%
inactive: T-47D breast 57.1% | BT-549 breast 74.9% | SW-620 colon 20.6%

COc1cc(CNC(=O)/C=C/C=C/c2ccc3c(c2)OCO3)ccc1OCc1cn(-c2ccc(Cl)c(Cl)c2)nn1
active: T-47D breast -4.43% | BT-549 breast -8.89% | MDA-MB-435 melanoma -18.3% | SW-620 colon -33.4% | MCF7 breast -46.2% | HCT-116 colon -30.6% | KM12 colon 1.12%
inactive: HCC-2998 colon 51.1%

COc1ccc(-c2cncnc2N)cc1OC
inactive: BT-549 breast 99.2% | MDA-MB-435 melanoma 104% | SW-620 colon 101% | MCF7 breast 103% | HCT-116 colon 94.8% | HCC-2998 colon 103% | KM12 colon 109%
active: T-47D breast -95.7%

COc1cccc(-c2nc3sccn3c2-c2ccnc(NCCNS(=O)(=O)c3c(Cl)cccc3Cl)c2)c1
inactive: BT-549 breast 30.4% | MDA-MB-435 melanoma 50.4% | SW-620 colon 74.1% | MCF7 breast 58.4% | HCT-116 colon 48.8% | HCC-2998 colon 99.4% | KM12 colon 46.7%
active: T-47D breast 6.81%

N#C/C(=C\c1ccc(Br)cc1)n1nnc2ccccc21
inactive: T-47D breast 24% | MCF7 breast 14.2%
active: BT-549 breast -1.46% | MDA-MB-435 melanoma -38.4% | SW-620 colon -19.9% | HCT-116 colon -44.2% | HCC-2998 colon -30.8% | KM12 colon 1.67%

CCNCCNc1cc(-c2ccc(Cl)cc2)c(C#N)c2nc3ccccc3n12
active: T-47D breast -60% | BT-549 breast -33.4% | MDA-MB-435 melanoma -85.7% | SW-620 colon -71.9% | MCF7 breast -22.8% | HCT-116 colon -78% | HCC-2998 colon 4.11%
inactive: KM12 colon 27.8%

O=C1C=CC(=Nc2cc(Br)c(O)c(Br)c2)C=C1
inactive: T-47D breast 70.7% | BT-549 breast 55.1% | MDA-MB-435 melanoma 36.1% | SW-620 colon 46.4% | MCF7 breast 40.1% | HCT-116 colon 43.5% | HCC-2998 colon 102% | KM12 colon 94.7%

O=C1C2=C(CCN(Cc3ccccc3)C2)N2CCN=C2N1Cc1ccc(C(F)(F)F)cc1
inactive: T-47D breast 24.1% | BT-549 breast 32% | MDA-MB-435 melanoma 24.4% | SW-620 colon 37% | MCF7 breast 21.2% | HCT-116 colon 23% | HCC-2998 colon 23.9% | KM12 colon 39.4%

Cc1nc(Nc2ccccn2)sc1C(=O)/C=C/c1ccc(Br)cc1
active: MCF7 breast 8.46%
inactive: T-47D breast 45.7% | BT-549 breast 83.3% | MDA-MB-435 melanoma 14.6% | SW-620 colon 45.7% | HCT-116 colon 72.6% | HCC-2998 colon 103% | KM12 colon 24.2%

O=C(c1ccccc1)c1ccc(N2C(=O)C3C4c5ccccc5C(/C=C/C(=O)c5ccccn5)(c5ccccc54)C3C2=O)cc1 (stereo unspecified)
active: MDA-MB-435 melanoma 4.74% | SW-620 colon 3.76% | HCT-116 colon -27.4% | KM12 colon 9.88%
inactive: T-47D breast 27% | BT-549 breast 22.2% | MCF7 breast 19% | HCC-2998 colon 25.3%

Clc1ccc(/C=C/c2nc(Nc3ccc(Cl)cc3)c3ccccc3n2)cc1
inactive: T-47D breast 91.2% | BT-549 breast 107% | MDA-MB-435 melanoma 109% | SW-620 colon 103% | MCF7 breast 80.9% | HCT-116 colon 99.1% | HCC-2998 colon 106% | KM12 colon 109%

CN(C)c1ccc(/C=N/NC(=O)COc2cc(=O)n(C)c3ccccc23)cc1
inactive: T-47D breast 97.6% | BT-549 breast 108% | MDA-MB-435 melanoma 101% | SW-620 colon 104% | MCF7 breast 89.4% | HCT-116 colon 101% | HCC-2998 colon 116% | KM12 colon 109%

Cc1nc(Nc2ccc(S(=O)(=O)Nc3cc(C)on3)cc2)c2ccccc2n1
inactive: T-47D breast 89.1% | BT-549 breast 120% | MDA-MB-435 melanoma 101% | SW-620 colon 109% | MCF7 breast 91.9% | HCT-116 colon 109% | HCC-2998 colon 107% | KM12 colon 103%

COc1cc2c(cc1OC)-c1ccc3cc4c(cc3c1N(CCN1CCCC1)C2)OCO4
inactive: BT-549 breast 21.8% | MDA-MB-435 melanoma 56.4% | HCC-2998 colon 15.7% | KM12 colon 16.7%
active: T-47D breast -28.3% | SW-620 colon -40.1% | MCF7 breast -6.8% | HCT-116 colon -84.5%

CCN(CC)CC(=O)Nc1cccc(C(=O)OC(C)C)c1
inactive: T-47D breast 92% | BT-549 breast 66% | MDA-MB-435 melanoma 102% | SW-620 colon 115% | MCF7 breast 103% | HCT-116 colon 72.8% | HCC-2998 colon 99.5% | KM12 colon 105%

CCOC(=O)c1nnn(-c2ccccc2)c1C1=CN(C)CCC1
inactive: T-47D breast 93.3% | BT-549 breast 99.4% | MDA-MB-435 melanoma 105% | SW-620 colon 101% | MCF7 breast 92.9% | HCT-116 colon 87.7% | HCC-2998 colon 95.9% | KM12 colon 99.9%

COc1cc2c(c(OC)c1OC)C(=O)/C(=C/c1cc(C)c(O)c(C)c1)S2
inactive: T-47D breast 47.6% | BT-549 breast 56.9% | SW-620 colon 39.3% | MCF7 breast 21.7% | HCT-116 colon 33.2% | HCC-2998 colon 46.4% | KM12 colon 20.9%
active: MDA-MB-435 melanoma -37.2%

COc1cc2oc3cc(C)oc(=O)c3c2cc1OC
inactive: T-47D breast 89.8% | BT-549 breast 109% | MDA-MB-435 melanoma 97.7% | SW-620 colon 103% | MCF7 breast 98% | HCT-116 colon 90.4% | HCC-2998 colon 92.4% | KM12 colon 105%

CCn1c(Sc2nnc(NC(C)=O)s2)nc2c1c(=O)n(C)c(=O)n2C
inactive: T-47D breast 93% | BT-549 breast 92.8% | MDA-MB-435 melanoma 98.1% | SW-620 colon 96.1% | MCF7 breast 94.8% | HCT-116 colon 97% | HCC-2998 colon 92% | KM12 colon 106%

Cc1ccc(/C=C(\C#N)n2nnc3cc(Cl)c(Cl)cc32)cc1
active: BT-549 breast 7.89% | MDA-MB-435 melanoma -46.7% | MCF7 breast 6.58% | HCT-116 colon 8.31% | KM12 colon 0.682%
inactive: T-47D breast 15.1% | SW-620 colon 16.3% | HCC-2998 colon 13.6%

C=CC(=O)N[C@@H](Cc1ccc(-c2cc(Cl)cc(Cl)c2)cc1)[C@@H](O)[C@H](O)C(=O)O
inactive: T-47D breast 96.1% | BT-549 breast 91.9% | MDA-MB-435 melanoma 102% | SW-620 colon 101% | MCF7 breast 93.5% | HCT-116 colon 91.5% | HCC-2998 colon 87.3% | KM12 colon 102%

O=C1CSC(c2ccccc2)N1c1ccccc1 (stereo unspecified)
inactive: T-47D breast 103% | BT-549 breast 103% | MDA-MB-435 melanoma 108% | SW-620 colon 94.5% | MCF7 breast 96.6% | HCT-116 colon 99.9% | HCC-2998 colon 115% | KM12 colon 98.4%
